This is part of a sample that, as a whole, favours compounds with a hit. Of some 79,000 tested, about 15% had one in any assay. Unmarked numbers belong to inactive results. Activity calls are given as the source filed them. No stated cut-off is given here; in the data, active means growth inhibition above about 70%; inactive means the rest.
Columns and labels:
[1] = NCI Yeast Anticancer Drug Screen. Data for the rad50 strain (AID 155);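 further: 0% = growth of vehicle-only cultures of the same strain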; conditions: S. cerevisiae rad50 strain growth inhibition, hits give high values
Method in brief: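 Genetically altered yeast (DNA repair pathway); compound treatment; growth inhibition vs vehicle ctrl.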

[2] = NCI Yeast Anticancer Drug Screen. Data for the mec2-1 strain (AID 157); conditions: S. cerevisiae mec2-1 strain, hits give high values
Method in brief: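 mec2-1 yeast strain, carrying an alteration in DNA damage repair or cell cycle control, was exposed to compounds; growth inhibition was measured relative to vehicle-treated controls.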

[3] = NCI Yeast Anticancer Drug Screen. Data for the sgs1 mgt1 strain (AID 161);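 further: 0% = growth of cultures given vehicle only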; conditions: S. cerevisiae sgs1 mgt1 strain, hits give high values
Method in brief: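 Growth of a repair-deficient yeast mutant was monitored after compound treatment and expressed as inhibition relative to vehicle-treated cultures.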

[4] = NCI Yeast Anticancer Drug Screen. Data for the cln2 rad14 strain (AID 165);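 further: 0% = growth equal to vehicle treated cultures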; conditions: S. cerevisiae cln2 rad14 strain, hits give high values
Method in brief: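 Yeast carrying cln2 and rad14 alterations (cell cycle control and DNA damage repair) were exposed to compounds. Growth inhibition was measured against vehicle-treated controls.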

[5] = NCI Yeast Anticancer Drug Screen. Data for the bub3 strain (AID 167); conditions: S. cerevisiae bub3 mutant strain, hits give high values
Method in brief: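 Yeast carrying a defined mutation is treated with each compound, and growth is compared with that of vehicle-exposed cells to give inhibition.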

[6] = NCI Yeast Anticancer Drug Screen. Data for the mlh1 rad18 strain (AID 175); conditions: S. cerevisiae mlh1 rad18 strain growth inhibition, hits give high values
Method in brief: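 Growth inhibition of the yeast strain was measured after compound exposure and expressed relative to vehicle-treated controls. The strain carries defined defects in DNA damage repair.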

[7] = at 5.0 µM (retest, dose inferred, filed as 0.5)
[8] = at 50.0 µM (retest, dose inferred, filed as 5.0)

Row | Compound | growth inhibition [1, 7] [%] | growth inhibition [1, 8] | growth inhibition ([1]; at 50.0 µM) | growth inhibition [2, 7] [%] | growth inhibition [2, 8] | growth inhibition ([2]; at 50.0 µM) | growth inhibition [3, 7] [%] | growth inhibition [3, 8] | growth inhibition ([3]; at 50.0 µM) | growth inhibition [4, 7] [%] | growth inhibition [4, 8] | growth inhibition ([4]; at 50.0 µM) | growth inhibition [5, 7] [%] | growth inhibition [5, 8] | growth inhibition ([5]; at 50.0 µM) | growth inhibition [6, 7] | growth inhibition [6, 8] | growth inhibition ([6]; at 50.0 µM)
1 | Cc1c(Cl)ccc(O)c1[N+](=O)[O-] | 2 | 87% (active) | 91.6% (active) | 2 | 86% (active) | 91.7% (active) | 3 | 82% (active) | 96.1% (active) | 2 | 75% (active) | 84.8% (active) | 5 | 93% (active) | 88.8% (active) | -1% | 97% (active) | 94% (active)
2 | OCCc1ccccc1C(c1ccccc1)c1ccccc1 | 5 | 98% (active) | 99.3% (active) | -4 | 99% (active) | 99.4% (active) | 1 | -16% | 99.2% (active) | 8 | 99% (active) | 98.8% (active) | 0 | 99% (active) | 99.2% (active) | 4% | 99% (active) | 98.9% (active)
3 | O=C(O)c1cccc(S(=O)(=O)NN2C(=O)CSC2c2c(O)ccc3ccccc23)c1 (configuration not stated) | -11 | 50% | 61.9% | 0 | 50% | 61% | 2 | 80% (active) | 91.7% (active) | -4 | 57% | 36.9% | 6 | 86% (active) | 83.5% (active) | -15% | 82% (active) | 95.2% (active)
4 | COc1cc(C(=O)C=[N+]=[N-])c([N+](=O)[O-])c(OC)c1OC | 12 | 77% (active) | 63.2% | 22 | 91% (active) | 90.8% (active) | 19 | 92% (active) | 91.8% (active) | 11 | 51% | 41.9% | 9 | 67% | 93.2% (active) | 8% | 89% (active) | 94.4% (active)
5 | Cc1ccc(C(=O)OCCN2CCN(c3ccccc3)CC2)c([N+](=O)[O-])c1OCc1ccccc1 | 30 | 66% | 87% (active) | 36 | 43% | 63.9% | 25 | 82% (active) | 89.3% (active) | 24 | 64% | 74% (active) | 28 | 70% (active) | 72.7% (active) | 19% | 78% (active) | 90.6% (active)
6 | CC(C)Sc1nc(NC(=O)N(CCCl)N=O)cc(=O)[nH]1 | -12 | 26% | 13.8% | -4 | 9% | -2% | -12 | 23% | 20.4% | 8 | 12% | 5.7% | -1 | 7% | 13.2% | 2% | 74% (active) | 23.8%
7 | COc1cc(NCC(C)(O)CN2CCC(C)CC2C)c2ncccc2c1 (configuration not stated) | 14 | 57% | 83.2% (active) | 14 | 47% | 50.1% | 20 | 61% | 77% (active) | 13 | 52% | 79.4% (active) | 7 | 54% | 80.7% (active) | 0% | 58% | 83.7% (active)
8 | NNC(=S)N/N=C(\CC1OC(=O)c2ccccc21)c1ccccc1O (configuration not stated) | 6 | -3% | 80.1% (active) | -12 | -17% | 60.2% | 22 | 7% | 56.1% | 11 | 4% | 32% | -9 | 13% | 58.1% | -43% | -27% | 84.2% (active)
9 | CC1(C)C2CCC(C2)C1OC(=O)c1ccccc1C(=O)O (configuration not stated) | -7 | 11% | 1.45% | -2 | 0% | 12.9% | -5 | 6% | -6.05% | 10 | 15% | 76.2% (active) | -2 | 26% | 71% (active) | -21% | 6% | 32.7%
10 | CC1(C)OC2C(COC(c3ccccc3)(c3ccccc3)c3ccccc3)OC(n3cnc4c(=O)[nH]cnc43)C2O1 (configuration not stated) | 43 | 97% (active) | 69% | 62 | 99% (active) | 62% | 24 | 99% (active) | 56.5% | 19 | 97% (active) | 50.9% | 30 | 98% (active) | 49.9% | 84% (active) | 98% (active) | 61.9%
11 | CCCCC(CSC#N)SC#N (configuration not stated) | 14 | 98% (active) | 99% (active) | 14 | 98% (active) | 98.3% (active) | 12 | 97% (active) | 97.2% (active) | 3 | 95% (active) | 97.2% (active) | 16 | 97% (active) | 98% (active) | 24% | 98% (active) | 98.3% (active)
12 | CN(Cc1cc(C(C)(C)C)cc(Br)c1O)Cc1cc(C(C)(C)C)cc(Br)c1O | 2 | 24% | 72% (active) | -2 | 91% (active) | 86.2% (active) | -9 | 64% | 58.8% | -11 | 87% (active) | 89.5% (active) | -11 | 71% (active) | 81.3% (active) | -8% | 84% (active) | 61.1%
13 | COc1ccc(-c2cc3ccccc3c(=O)n2Cc2ccccc2)cc1 | 8 | 66% | 78.3% (active) | 11 | 74% (active) | 88.4% (active) | 13 | 73% (active) | 83.7% (active) | 6 | 57% | 74% (active) | 8 | 63% | 89.3% (active) | 11% | 66% | 79.3% (active)
14 | CS(=O)(=O)N1C(=O)C2C3CCC(O3)C2C1=O (configuration not stated) | -142 | 91% (active) | 73.5% (active) | -46 | 71% (active) | 57.7% | -61 | 52% | 26.4% | -56 | 73% (active) | 19.5% | -74 | 64% | 40.8% | -145% | 75% (active) | 42.6%
15 | COC(=O)c1cc(-c2c[nH]cc2C(=O)OCc2ccccc2)cn1S(=O)(=O)c1ccc(C)cc1 | 17 | 6% | 92.5% (active) | 18 | 11% | 93.1% (active) | 7 | -6% | 94.4% (active) | 2 | 2% | 88.9% (active) | -39 | 2% | 87.3% (active) | 24% | 22% | 91.2% (active)
16 | CCCCCCC(O)(CCCCCC)CCCCCC | -1 | -34% | 83.3% (active) | -3 | -34% | 32.8% | -3 | -31% | 42.8% | 1 | -41% | 23.9% | 0 | -12% | 5.3% | 1% | -31% | 44.1%
17 | NC1C(=O)C2CCCCC2C(=O)C1C(=O)c1ccccc1 (configuration not stated) | -2 | 28% | -0.5% | 4 | 17% | 16.4% | -1 | -6% | 23.4% | 1 | 10% | -55.4% | 5 | 49% | 73.9% (active) | 3% | 24% | 48.1%
18 | COc1ccc(C2COc3cc(O)c(O)cc3C2)cc1OC (configuration not stated) | -10 | 60% | 61.4% | 14 | 81% (active) | 72.2% (active) | 7 | 69% | 43.3% | -6 | 2% | 51.5% | -14 | 60% | 29.6% | 1% | 90% (active) | 88% (active)
19 | Cc1ccc(C(=O)CC(N)C(=O)O)cc1 (configuration not stated) | -2 | 0% | 12.2% | 3 | -2% | -3% | -1 | -1% | -3.05% | 2 | 1% | 89% (active) | 2 | -2% | -2.25% | -1% | 3% | 8.95%

Reference: PubChem BioAssay (NCI)
